# Data as given in PubChem BioAssay (Tox21).
# Records with an inconclusive call do not appear. A call without a number means that no potency is given here. Active and inactive are the calls of the source. Unless noted, calls follow the shape of the dose curve; as a rule, active = well fitted curve in the direction sought with a large enough effect in the repeat runs; inconclusive = weak or mixed curves; inactive = no such curve, though single readings can be large; an effect the other way counts as inactive or inconclusive.
# Legend:
# [1] = qHTS assay to identify small molecule antagonists of the retinoid-related orphan receptor gamma (ROR-gamma) signaling pathway - cell viability counter screen (AID 1159520); also: nearly all actives have a fitted effect of over 50% in size; also: potency is read from the fitted curve at half-maximal effect
# Method in brief: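 Tet-on ROR gamma CHO cells were given compounds for 2 hr, then doxycycline hyclate at 1 uM final, and incubated 16 hr at 37 C. Viability was measured as ATP content by CellTiter-Glo luminescence.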
# [2] = qHTS assay to identify small molecule agonists of the AP-1 signaling pathway - cell viability counter screen (AID 1159525; calls by dose curve; also: nearly all actives have a fitted effect of over 55% in size; also: potency is read from the fitted curve at half-maximal effect)
# Method in brief: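 Same-well cytotoxicity counter screen of the Tox21 10K library in ME-180 cells. The readout is ATP-dependent luminescence after 5 h compound treatment. Data are normalised to DMSO and tetra n-octyl ammonium bromide controls.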
# [3] = qHTS assay to identify small molecule agonists of the AP-1 signaling pathway (AID 1159526; calls by dose curve; also: potency is read from the fitted curve at half-maximal effect)
# [4] = target: Retinoic acid receptor RXR-alpha (Homo sapiens) (UniProt P19793); experiment: qHTS assay to identify small molecule agonists of the RXR signaling pathway (AID 1159527; calls by dose curve; also: nearly all actives have a fitted effect of over 35% in size)
# Method in brief: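 Agonist mode; 9-cis retinoic acid positive control. HEK 293T UAS-bla reporter cells, 2% charcoal-stripped FBS, 16 hr compound exposure at 37 C/5% CO2. LiveBLAzer B/G FRET substrate 2 hr RT; ex 405, em 460/530 nm.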
# [5] = qHTS assay to identify small molecule agonists of the RXR signaling pathway - cell viability counter screen (AID 1159529); also: nearly all actives have a fitted effect of over 50% in size; also: potency is read from the fitted curve at half-maximal effect
# Method in brief: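 Luminescence from CellTiter-Glo (30 min, RT) measured viability in the same wells as the beta-lactamase reporter readout. Cells: GeneBLAzer RXR-alpha HEK 293T, 2% charcoal-stripped FBS. Compound exposure 16 hr, 37 C.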
# [6] = qHTS assay to identify small molecule antagonists of the retinoid acid receptor (RAR) signaling pathway - cell viability counter screen (AID 1159551); also: nearly all actives have a fitted effect of over 35% in size; also: potency is read from the fitted curve at half-maximal effect
# Method in brief: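 Viability of C3RL4 cells is quantified from ATP by luminescence after 6 h treatment at 37 C with compounds and 1 uM retinol.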
# [7] = qHTS assay to identify small molecule antagonists of the retinoic acid receptor (RAR) signaling pathway (AID 1159552; also: nearly all actives have a fitted effect of over 50% in size; also: potency is read from the fitted curve at half-maximal effect)
# Method in brief: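 Luminescence from a RARE luciferase reporter in C3RL4 cells served as read-out. Cells received compounds together with 1 uM final retinol and incubated 6 hr at 37 C before detection reagent was added for 30 min at room temperature.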
# [8] = qHTS assay to identify small molecule agonists of the peroxisome proliferator-activated receptor delta (PPARd) signaling pathway - cell viability counter screen (AID 743211); also: potency is read from the fitted curve at half-maximal effect; nearly all actives have a fitted effect of over 55% in size
# Method in brief: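 Read-out: CellTiter-Glo luminescence, 30 min RT, measured in the same wells as the beta-lactamase reporter. Cells: GeneBLAzer PPAR delta UAS-bla HEK293H, 3000 cells/well, compound exposure 17 h at 37C.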
# [9] = qHTS assay to identify small molecule antagonists of the peroxisome proliferator-activated receptor delta (PPARd) signaling pathway - cell viability counter screen (AID 743213); also: potency is read from the fitted curve at half-maximal effect; nearly all actives have a fitted effect of over 50% in size
# Method in brief: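 Same-well viability: cells pre-incubated 5 h, dosed with compound plus 300 nM L165041, kept 17 h at 37 C, FRET substrate 2 h RT, then CellTiter-Glo 30 min RT and luminescence.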
# [10] = qHTS assay to identify small molecule agonists of the farnesoid-X-receptor (FXR) signaling pathway - cell viability counter screen (AID 743218); also: nearly all actives have a fitted effect of over 45% in size; also: potency is read from the fitted curve at half-maximal effect
# Method in brief: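 Readout: CellTiter-Glo luminescence, 30 min RT, multiplexed after the FXR-bla FRET reading. HEK 293T FXR-UAS-bla cells received compound 5 h post-plating and were incubated 16 h at 37 C.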
# [11] = qHTS assay to identify small molecule antagonists of the farnesoid-X-receptor (FXR) signaling pathway - cell viability counter screen (AID 743221; active = well fitted cell-killing curve with a large enough effect in the repeat runs, not every such curve was filed as active; also: nearly all actives have a fitted effect of over 50% in size; also: potency is read from the fitted curve at half-maximal effect)
# Method in brief: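 HEK 293T FXR-bla cells, 5 h pre-incubation; compound + CDCA 50 uM final, 16 h, 37 C; beta-lactamase FRET read first, then CellTiter-Glo luminescence, 30 min RT.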
# [12] = target: Vitamin D3 receptor (Homo sapiens) (UniProt P11473); experiment: qHTS assay to identify small molecule antagonists of the vitamin D receptor (VDR) signaling pathway (AID 743223; active = well fitted inhibition curve with a large enough effect in the signal ratio in the repeat runs, not every such curve was filed as active; the % refers to the signal ratio; also: potency is read from the fitted curve at half-maximal effect)
# Method in brief: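 Beta-lactamase reporter read-out: FRET substrate fluorescence after 2 h at room temperature, following 16 h exposure of VDR-bla cells to test compound plus 3 nM (final) 1alpha,25-dihydroxyvitamin D3 agonist at 37C.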
# [13] = qHTS assay to identify small molecule agonists of the vitamin D receptor (VDR) signaling pathway - cell viability counter screen (AID 743224)
# Method in brief: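 In parallel with the bla FRET readout, cytotoxicity toward VDR-bla cells after 16 h compound exposure was assessed by CellTiter-Glo, with luminescence recorded after a 30 min room-temperature incubation.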
# [14] = qHTS assay to identify small molecule antagonists of the vitamin D receptor (VDR) signaling pathway - cell viability counter screen (AID 743225); also: nearly all actives have a fitted effect of over 50% in size; also: potency is read from the fitted curve at half-maximal effect
# Method in brief: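 Viability counter screen run in the same wells as the beta-lactamase reporter assay: HEK 293T VDR-UAS-bla cells, 16 h compound exposure at 37C with 3 nM (final) 1-alpha,25-dihydroxyvitamin D3. CellTiter-Glo luminescence, 30 min, room temperature.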
# [15] = target: Bile acid receptor (Homo sapiens) (UniProt Q96RI1); experiment: qHTS assay to identify small molecule agonists of the farnesoid-X-receptor (FXR) signaling pathway (AID 743220; active = well fitted activation curve with a large enough effect in the signal ratio in the repeat runs, not every such curve was filed as active; the % refers to the signal ratio)
# Method in brief: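 FXR-UAS-bla HEK 293T cells carrying a UAS-driven beta-lactamase reporter were plated for 5 h at 37C/5% CO2, then exposed to DMSO-dissolved Tox21 10K compounds for 16 h at 37C. A LiveBLAzer B/G FRET substrate was loaded for 2 h at room temperature before fluorescence reading.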
# [16] = target: Nuclear receptor ROR-gamma (Homo sapiens) (UniProt P51449); experiment: qHTS assay to identify small molecule antagonists of the retinoid-related orphan receptor gamma (ROR-gamma) signaling pathway (AID 1159521)
# Method in brief: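 Luminescence readout (ONE-Glo, 30 min RT) after 16 h doxycycline induction; loss of signal scored as antagonism. CHO cells with TET-inducible RORγ and RORE-LUC reporter; compounds added 2 h before 1 uM final doxycycline.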
# [17] = qHTS assay to identify small molecule agonists of the retinoic acid receptor (RAR) signaling pathway (AID 1159553); also: potency is read from the fitted curve at half-maximal effect
# Method in brief: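 Compounds dissolved in DMSO were pinned onto C3RL4 cells seeded the previous day, and plates were held 6 hr at 37 C. RARE-driven luciferase output was then read by luminescence.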
# [18] = target: Peroxisome proliferator-activated receptor delta (Homo sapiens) (UniProt Q03181); experiment: qHTS assay to identify small molecule agonists of the peroxisome proliferator-activated receptor delta (PPARd) signaling pathway (AID 743212; calls by dose curve)
# Method in brief: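 Read-out: beta-lactamase FRET fluorescence after 2 h room-temperature incubation with LiveBLAzer B/G substrate. Cells were HEK293H carrying a UAS-bla reporter for PPARd, treated at 37 C with DMSO-dissolved compounds.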
# [19] = target: Bile acid receptor (Homo sapiens) (UniProt Q96RI1); experiment: qHTS assay to identify small molecule antagonists of the farnesoid-X-receptor (FXR) signaling pathway (AID 743217; active = well fitted inhibition curve with a large enough effect in the signal ratio in the repeat runs, not every such curve was filed as active; the % refers to the signal ratio)
# Method in brief: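 FRET fluorescence after 2 h room-temperature LiveBLAzer loading gives the readout. Prior step: FXR-bla HEK 293T cells, seeded and incubated 5 h, received test compounds plus 50 uM final CDCA for 16 h at 37 °C.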
# Bile acid receptor (Homo sapiens), sequence (Q96RI1 whole entry, looked up): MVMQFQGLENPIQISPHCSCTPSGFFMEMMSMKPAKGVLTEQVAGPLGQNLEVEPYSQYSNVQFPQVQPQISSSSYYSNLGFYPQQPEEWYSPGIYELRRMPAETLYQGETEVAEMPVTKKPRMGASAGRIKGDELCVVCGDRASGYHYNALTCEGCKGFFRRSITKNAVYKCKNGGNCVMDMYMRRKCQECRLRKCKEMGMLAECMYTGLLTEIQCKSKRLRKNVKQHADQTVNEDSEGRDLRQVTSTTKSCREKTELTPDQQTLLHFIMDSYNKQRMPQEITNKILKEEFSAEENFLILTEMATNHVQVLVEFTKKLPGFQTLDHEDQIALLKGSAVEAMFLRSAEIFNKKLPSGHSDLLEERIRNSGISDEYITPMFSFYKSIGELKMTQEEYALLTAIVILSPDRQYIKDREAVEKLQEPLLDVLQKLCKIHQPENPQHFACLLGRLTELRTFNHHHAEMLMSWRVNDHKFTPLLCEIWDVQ
# Retinoic acid receptor RXR-alpha (Homo sapiens), sequence (P19793 whole entry, looked up): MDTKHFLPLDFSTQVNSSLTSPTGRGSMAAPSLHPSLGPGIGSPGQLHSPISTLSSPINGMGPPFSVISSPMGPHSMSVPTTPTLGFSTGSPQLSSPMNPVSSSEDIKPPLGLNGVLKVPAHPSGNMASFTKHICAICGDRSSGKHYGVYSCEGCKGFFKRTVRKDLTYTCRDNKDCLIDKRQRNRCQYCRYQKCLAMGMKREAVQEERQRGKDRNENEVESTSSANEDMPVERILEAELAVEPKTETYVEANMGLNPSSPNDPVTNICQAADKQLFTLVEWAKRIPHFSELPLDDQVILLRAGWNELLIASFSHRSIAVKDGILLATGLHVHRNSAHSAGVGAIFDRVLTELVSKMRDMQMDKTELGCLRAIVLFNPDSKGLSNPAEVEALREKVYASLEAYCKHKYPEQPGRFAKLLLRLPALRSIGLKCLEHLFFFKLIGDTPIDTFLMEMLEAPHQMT
# Vitamin D3 receptor (Homo sapiens), sequence (P11473 whole entry, looked up): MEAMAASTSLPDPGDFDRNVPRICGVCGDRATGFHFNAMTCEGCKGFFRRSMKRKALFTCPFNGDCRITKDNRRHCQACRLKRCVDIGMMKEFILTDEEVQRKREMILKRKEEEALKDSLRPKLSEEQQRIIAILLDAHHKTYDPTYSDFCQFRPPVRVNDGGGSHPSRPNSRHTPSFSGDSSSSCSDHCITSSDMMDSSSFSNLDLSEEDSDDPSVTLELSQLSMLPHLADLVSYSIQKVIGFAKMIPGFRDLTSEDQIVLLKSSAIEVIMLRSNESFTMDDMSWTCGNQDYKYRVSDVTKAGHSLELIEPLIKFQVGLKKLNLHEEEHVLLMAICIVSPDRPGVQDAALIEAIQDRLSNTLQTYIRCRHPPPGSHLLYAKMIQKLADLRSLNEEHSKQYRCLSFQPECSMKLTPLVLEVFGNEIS
# Peroxisome proliferator-activated receptor delta (Homo sapiens), sequence (Q03181 whole entry, looked up): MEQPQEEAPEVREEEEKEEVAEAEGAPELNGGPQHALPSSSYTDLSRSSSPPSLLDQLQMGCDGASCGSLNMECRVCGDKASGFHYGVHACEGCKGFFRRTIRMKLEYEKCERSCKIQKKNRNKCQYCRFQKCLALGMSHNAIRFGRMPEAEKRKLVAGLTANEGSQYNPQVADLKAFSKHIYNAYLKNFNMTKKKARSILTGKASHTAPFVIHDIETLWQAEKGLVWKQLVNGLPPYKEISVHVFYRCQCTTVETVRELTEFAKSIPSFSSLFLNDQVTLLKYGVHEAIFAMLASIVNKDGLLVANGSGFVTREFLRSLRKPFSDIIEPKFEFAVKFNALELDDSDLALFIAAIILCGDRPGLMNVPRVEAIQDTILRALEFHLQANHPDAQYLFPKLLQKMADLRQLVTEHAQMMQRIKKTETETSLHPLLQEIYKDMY
structure (smiles),measurement,setting,value
C=CC(=O)OCC(Br)CBr (centres undefined),Potency,[1],inactive
same,Potency,[2],inactive
same,Potency,[3],inactive
same,Potency,[4],inactive
same,Potency,[5],inactive
same,Potency,[6],inactive
same,Potency,[7],inactive
CCCCCCCCc1ccc(Nc2ccc(CCCCCCCC)cc2)cc1,Potency,[1],inactive
same,Potency,[2],inactive
same,Potency,[3],inactive
same,Potency,[4],inactive
same,Potency,[5],inactive
same,Potency,[6],inactive
same,Potency,[7],inactive
Cc1cc(F)ccc1-c1cc(N2CC[C@@H](O)[C@H]2CO)ncc1N(C)C(=O)C(C)(C)c1cc(C(F)(F)F)cc(C(F)(F)F)c1,Potency,[8],13.6 µM (active)
same,Potency,[9],13.6 µM (active)
same,Potency,[10],13.6 µM (active)
same,Potency,[11],15.3 µM (active)
same,Potency,[12],21.5 µM (active)
same,Potency,[13],10.8 µM (active)
same,Potency,[14],13.6 µM (active)
same,Potency,[1],53.6 µM (active)
same,Potency,[2],17.1 µM (active)
same,Potency,[5],17.1 µM (active)
same,Potency,[6],inactive
same,Potency,[7],42.6 µM (active)
C1CCSC1,Potency,[1],inactive
same,Potency,[2],inactive
same,Potency,[3],inactive
same,Potency,[4],inactive
same,Potency,[5],inactive
same,Potency,[6],inactive
same,Potency,[7],inactive
O=[N+]([O-])c1ccc(O)c2ncccc12,Potency,[10],inactive
same,outcome,[15],inactive
same,Potency,[11],inactive
same,Potency,[12],9.52 µM (active)
same,Potency,[14],inactive
same,Potency,[1],23.7 µM (active)
same,Potency,[16],29.8 µM (active)
same,Potency,[6],inactive
same,Potency,[7],inactive
CCc1cccc(CC)c1,Potency,[1],inactive
same,Potency,[2],inactive
same,Potency,[3],inactive
same,Potency,[4],inactive
same,Potency,[5],inactive
same,Potency,[6],inactive
same,Potency,[7],inactive
CSc1nnc(C(C)(C)C)c(=O)[nH]1,Potency,[1],inactive
same,Potency,[2],inactive
same,Potency,[3],inactive
same,Potency,[4],inactive
same,Potency,[5],inactive
same,Potency,[6],inactive
COc1cc(/C=C/C(=O)CC(=O)/C=C/c2ccc(O)c(OC)c2)ccc1O,Potency,[8],34.9 µM (active)
same,Potency,[10],24.7 µM (active)
same,Potency,[11],43.9 µM (active)
same,Potency,[13],49.3 µM (active)
same,Potency,[14],49.3 µM (active)
same,Potency,[1],48.9 µM (active)
same,Potency,[16],61.5 µM (active)
same,Potency,[7],inactive
same,Potency,[17],9.75 µM (active)
CN1CCN(CCCN2c3ccccc3Sc3ccc(C(F)(F)F)cc32)CC1,Potency,[8],18.8 µM (active)
same,Potency,[9],26.6 µM (active)
same,Potency,[10],26.6 µM (active)
same,outcome,[15],inactive
same,Potency,[11],26.6 µM (active)
same,Potency,[14],23.9 µM (active)
same,Potency,[1],inactive
same,Potency,[2],inactive
same,Potency,[5],21.3 µM (active)
same,Potency,[6],inactive
same,Potency,[7],23.7 µM (active)
CCC1(C)C(=O)N(Cl)C(=O)N1Cl (centres undefined),Potency,[1],inactive
same,Potency,[2],inactive
same,Potency,[3],inactive
same,Potency,[4],inactive
same,Potency,[5],inactive
same,Potency,[6],inactive
same,Potency,[7],inactive
O=C(Nc1ccccc1)c1cc(Cl)ccc1O,Potency,[10],38.9 µM (active)
same,outcome,[15],inactive
same,Potency,[13],12.3 µM (active)
same,Potency,[14],12.3 µM (active)
same,Potency,[1],24.3 µM (active)
same,Potency,[16],12.2 µM (active)
same,Potency,[6],inactive
same,Potency,[7],inactive
O=C(CCCCCCCCc1cccnc1)N1CCC(C=C(c2ccccc2)c2ccccc2)CC1,Potency,[8],12.3 µM (active)
same,Potency,[10],24.5 µM (active)
same,Potency,[11],inactive
same,Potency,[12],inactive
same,Potency,[14],inactive
same,Potency,[1],68.6 µM (active)
same,Potency,[2],inactive
same,Potency,[6],inactive
same,Potency,[7],inactive
same,Potency,[17],inactive
Cc1ccc(C2OC[C@@H]3OC(c4ccc(C)cc4)O[C@H]([C@H](O)CO)[C@@H]3O2)cc1 (some centres undefined),Potency,[1],inactive
same,Potency,[2],inactive
same,Potency,[3],inactive
same,Potency,[4],inactive
same,Potency,[5],inactive
same,Potency,[6],inactive
same,Potency,[7],inactive
CC1=CC[C@@H](C(C)(C)O)CC1,Potency,[1],inactive
same,Potency,[3],inactive
same,Potency,[4],inactive
same,Potency,[5],inactive
same,Potency,[6],inactive
Nc1ccc(Oc2cccc(Oc3ccc(N)cc3)c2)cc1,Potency,[1],inactive
same,Potency,[2],inactive
same,Potency,[3],inactive
same,Potency,[5],inactive
same,Potency,[6],inactive
same,Potency,[7],24.3 µM (active)
CN(C[C@@H](CC[N+]12CCC(C3CCCCC3)(CC1)CC2)c1ccc(Cl)c(Cl)c1)C(=O)c1cc(C(F)(F)F)cc(C(F)(F)F)c1,Potency,[8],17.4 µM (active)
same,Potency,[9],24.5 µM (active)
same,Potency,[10],54.9 µM (active)
same,Potency,[11],27.5 µM (active)
same,Potency,[13],17.4 µM (active)
same,Potency,[14],27.5 µM (active)
same,Potency,[1],48.6 µM (active)
same,Potency,[2],43.6 µM (active)
same,Potency,[5],17.4 µM (active)
same,Potency,[6],54.5 µM (active)
O=C(Cl)c1ccc(Cl)cc1Cl,Potency,[1],61.1 µM (active)
same,Potency,[3],inactive
same,Potency,[4],inactive
same,Potency,[5],inactive
same,Potency,[6],inactive
same,Potency,[7],inactive
CC1(C)[C@H]2CC[C@]1(C)C(=O)C2,Potency,[1],inactive
same,Potency,[2],inactive
same,Potency,[3],19.5 µM (active)
same,Potency,[5],inactive
same,Potency,[6],inactive
same,Potency,[7],inactive
CC/C(=C(/c1ccc(O)cc1)c1ccc(OCCN(C)C)cc1)c1ccccc1,Potency,[1],40.3 µM (active)
same,Potency,[2],36.2 µM (active)
same,Potency,[5],14.4 µM (active)
same,Potency,[6],35.9 µM (active)
same,Potency,[7],18 µM (active)
CCOC(=O)[C@H](O)[C@@H](O)C(=O)OCC,Potency,[1],inactive
same,Potency,[2],inactive
same,Potency,[3],inactive
same,Potency,[4],inactive
same,Potency,[5],inactive
same,Potency,[6],inactive
same,Potency,[7],inactive
CCC(O)CO (centres undefined),Potency,[1],inactive
same,Potency,[3],inactive
same,Potency,[4],inactive
same,Potency,[5],inactive
same,Potency,[6],inactive
COc1cc([C@@H]2c3cc4c(cc3[C@@H](O[C@@H]3O[C@@H]5CO[C@@H](C)O[C@H]5[C@H](O)[C@H]3O)[C@H]3COC(=O)[C@H]23)OCO4)cc(OC)c1O,outcome,[18],inactive
same,Potency,[9],21.6 µM (active)
same,Potency,[19],inactive
same,Potency,[10],inactive
same,outcome,[15],inactive
same,Potency,[11],inactive
same,Potency,[13],21.6 µM (active)
same,Potency,[14],inactive
same,Potency,[1],inactive
same,Potency,[16],27 µM (active)
same,Potency,[6],inactive
same,Potency,[7],67.8 µM (active)
